{"source": "PubChem BioAssay (NCATS)", "note": "Results filed as inconclusive are left out. A call without a number means that no potency is given here. Values without a mark were called inactive. The source made the active and inactive calls. The call rests on the fitted dose curve; in most records, active means well fitted inhibition curve with a large enough effect; inconclusive means small, poorly fitted or top-dose-only effect; inactive means no such curve, though single readings can be large or run the other way.", "data": [{"target": "Rap guanine nucleotide exchange factor 3 (Homo sapiens) (UniProt O95398)", "sequence (O95398 whole entry, looked up)": "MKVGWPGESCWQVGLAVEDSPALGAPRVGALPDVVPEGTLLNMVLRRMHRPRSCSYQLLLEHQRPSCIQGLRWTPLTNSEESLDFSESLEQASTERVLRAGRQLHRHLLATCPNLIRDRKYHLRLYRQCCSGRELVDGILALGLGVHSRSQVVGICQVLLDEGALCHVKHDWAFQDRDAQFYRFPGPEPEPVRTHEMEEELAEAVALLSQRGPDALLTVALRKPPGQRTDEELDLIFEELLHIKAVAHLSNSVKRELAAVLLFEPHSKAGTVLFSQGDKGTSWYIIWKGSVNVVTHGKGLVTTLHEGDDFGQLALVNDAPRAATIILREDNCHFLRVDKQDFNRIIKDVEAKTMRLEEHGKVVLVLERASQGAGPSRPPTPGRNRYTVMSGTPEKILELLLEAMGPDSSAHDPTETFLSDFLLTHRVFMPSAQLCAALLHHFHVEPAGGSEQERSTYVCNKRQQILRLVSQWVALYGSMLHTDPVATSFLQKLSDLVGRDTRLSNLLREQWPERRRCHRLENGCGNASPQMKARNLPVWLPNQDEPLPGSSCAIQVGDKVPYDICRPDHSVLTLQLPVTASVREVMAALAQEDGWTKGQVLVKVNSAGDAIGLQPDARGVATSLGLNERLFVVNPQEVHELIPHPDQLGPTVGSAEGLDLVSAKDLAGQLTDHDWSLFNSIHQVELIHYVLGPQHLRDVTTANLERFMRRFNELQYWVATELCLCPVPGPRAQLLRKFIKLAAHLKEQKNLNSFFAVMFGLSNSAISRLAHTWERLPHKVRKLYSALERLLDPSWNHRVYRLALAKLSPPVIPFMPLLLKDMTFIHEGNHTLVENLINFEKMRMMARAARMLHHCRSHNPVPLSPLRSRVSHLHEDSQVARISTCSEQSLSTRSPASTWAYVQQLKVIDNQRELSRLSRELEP", "assay": "Counterscreen qHTS for antagonist of cAMP-regulated guanine nucleotide exchange factor 3 (EPAC1) (AID 1645888);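 further: fluorescence loss as bound BODIPY-GDP is released from Rap1B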", "conditions": "Rap1B-BODIPY-GDP nucleotide exchange, fluorescence; series mostly up to 154 µM", "procedure,_shortened": "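Rap1B-BODIPY-GDP 250 nM + GDP 50 uM; cpds 7-pt, final 9.74 nM–152 uM (activator mode) or from 7.32 nM upwards (inhibitor mode); RT; FI 480/540 nm at 5 and 30 min, then ± cAMP, reread.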", "values": [{"smiles": "COc1cccc(C(=O)Nc2nnc(-c3ccccc3)s2)c1OC", "Potency": "inactive"}, {"smiles": "CC(C)Oc1cccc(C(=O)Nc2ccc3oc(-c4cccc(Cl)c4)nc3c2)c1", "Potency": "inactive"}, {"smiles": "CCc1ccc2c(c1)NC(=O)C2(C)Cc1ccc(Cl)s1", "note": "(stereo not given)", "activity change, negative = inhibition": "-21.9% [at 30.8 µM]"}, {"smiles": "Cc1cccc(-c2nc3c(cnn3-c3ccccc3)c(=O)n2-c2cccc(Cl)c2)c1", "Potency": "inactive"}, {"smiles": "O=S1(=O)N=C(N(Cc2cccs2)c2ccc(O)cc2)c2ccccc21", "Potency": "inactive"}, {"smiles": "Cc1[nH]n(-c2ccccc2)c(=O)c1C=Nc1ccc(S(=O)(=O)N=C(N)N)cc1", "Potency": "inactive"}, {"smiles": "COc1ccc(OCc2nc3ccccc3n2C(C)c2ccccc2)cc1", "note": "(stereo not given)", "Potency": "inactive"}, {"smiles": "COc1ccc2c(c1)Cc1sc(NC(=O)c3ccccc3C)nc1-2", "Potency": "inactive"}, {"smiles": "O=C(N/N=C/c1ccc(O)c(O)c1)c1ccc(CSc2cccc3cccnc23)cc1", "activity change, negative = inhibition": "41.8% [at 30.8 µM]"}, {"smiles": "COc1ccc(/C=C2\\C(=O)NC(=S)N2C(=O)c2ccc(F)cc2)cc1", "Potency": "inactive"}, {"smiles": "CCSc1nc2c([nH]c3ccccc32)c(=O)n1-c1cccc(OC)c1", "Potency": "inactive"}, {"smiles": "Fc1ccc(/C=C2\\CCCC3=C2Nc2ncnn2C3c2ccc(F)cc2)cc1", "note": "(stereo not given)", "activity change, negative = inhibition": "-4.64% [at 30.8 µM]"}, {"smiles": "Cc1ccc(N(Cc2cccs2)C(=O)c2ccc(Br)o2)cc1", "Potency": "inactive"}, {"smiles": "C/C(=N\\NC(=O)c1ccc(O)cc1)c1cccc(NC(=O)c2ccc(Cl)cc2)c1", "Potency": "inactive"}, {"smiles": "CCn1c2c(c3cc(Cl)ccc31)CCCC2=O", "Potency": "inactive"}, {"smiles": "Cc1c(C)c2ccc(OCC(=O)Nc3ccc(S(N)(=O)=O)cc3)c(C)c2oc1=O", "Potency": "inactive"}, {"smiles": "COc1ccc(OC)c(NC(=O)CSc2nc(O)cc(=O)n2CC(C)C)c1", "Potency": "inactive"}, {"smiles": "CC(=O)C(=Cc1ccc(Cl)cc1)C(=O)c1ccccc1", "Potency": "inactive"}, {"smiles": "CN1CCN(c2cc(N3CCN(C(=O)c4ccco4)CC3)c3c4c(onc24)-c2ccccc2C3=O)CC1", "Potency": "inactive"}, {"smiles": "Cc1ccc(C)c(Cn2c(CN(C)Cc3ccccc3)nc3c2c(=O)n(C)c(=O)n3C)c1", "Potency": "inactive"}, {"smiles": "CCOC(=O)C1=C(C)NC(C)=C(C(=O)OCC)C1c1cccc([N+](=O)[O-])c1", "activity change, negative = inhibition": "3.16% [at 30.8 µM]"}, {"smiles": "Cn1c(SCC(=O)c2cc(Cl)c(Cl)s2)nnc1-c1ccco1", "Potency": "inactive"}, {"smiles": "CCN(C(=O)Cn1c(C(=O)OC)cc2sccc21)c1cccc(C)c1", "Potency": "inactive"}, {"smiles": "Cc1cccc([C@H]2[C@@H]3C=CCC[C@@H]3C(=O)N2Cc2ccccc2)c1", "Potency": "inactive"}, {"smiles": "COn1c2c(c3c4nonc4ccc31)CCCC2", "Potency": "inactive"}, {"smiles": "COc1ccccc1N1CSC2=C(C#N)C(c3ccc(SC)cc3)CC(=O)N2C1", "note": "(stereo not given)", "activity change, negative = inhibition": "-2.77% [at 30.8 µM]"}, {"smiles": "Cc1nc(-c2ccc(Cl)cc2)sc1CCNC(=O)c1cccs1", "Potency": "inactive"}, {"smiles": "COc1ccc(CC(=O)NCc2ccc3c(c2)CCN3C(=O)c2ccc(Cl)cc2)cc1OC", "Potency": "inactive"}, {"smiles": "Cc1ccc(N(Cc2ccc([N+](=O)[O-])cc2)C(=O)c2ccco2)cc1", "Potency": "inactive"}, {"smiles": "CCOc1cc(/C=C2/NC(=O)NC2=O)cc(Br)c1OCc1ccc(C(=O)O)cc1", "activity change, negative = inhibition": "-1.26% [at 30.8 µM]"}, {"smiles": "COc1cccc(/C=C2\\SC(=S)NC2=O)c1OS(=O)(=O)c1ccc(NC(C)=O)cc1", "activity change, negative = inhibition": "-18.9% [at 30.8 µM]"}, {"smiles": "O=C(Nc1cccc(Cl)c1)Nc1ccccc1NS(=O)(=O)c1cccs1", "activity change, negative = inhibition": "-19.4% [at 30.8 µM]"}, {"smiles": "Cn1cnnc1SCC(=O)Nc1sc2c(c1C(N)=O)CCC2", "Potency": "inactive"}, {"smiles": "O=C1C=C(NS(=O)(=O)c2ccccc2)C(=O)c2ccccc21", "Potency": "inactive"}, {"smiles": "COc1ccc(OCc2nc3ccccc3n2Cc2ccc(C(C)(C)C)cc2)cc1", "Potency": "inactive"}, {"smiles": "CCn1c(=O)c2sccc2n2c(CCCC(=O)N3CCN(c4cc(Cl)ccc4C)CC3)nnc12", "Potency": "inactive"}, {"smiles": "Cc1cccc(Nc2nnc(-c3ccc(N4CCOCC4)c([N+](=O)[O-])c3)c3ccccc23)c1", "Potency": "inactive"}, {"smiles": "C/C=C/COC(=O)c1[nH]c2c(c1C)C(=O)CC(c1ccco1)C2", "note": "(stereo not given)", "Potency": "inactive"}, {"smiles": "CN(C)S(=O)(=O)c1cccc(COC(=O)Cc2c(F)cccc2Cl)c1", "Potency": "inactive"}, {"smiles": "CCc1ccc2c(c1)NC(=O)C2(C)Cc1ccc(F)cc1", "note": "(stereo not given)", "activity change, negative = inhibition": "16.2% [at 30.8 µM]"}]}]}
